GPR7 antag: antagonists of human GPR7 (neuropeptides B/W receptor 1); P48145; GPR7-expressing cells, fluorescence antagonist assay; inhibition, % at 4.4 µM; 1.1% of 290,000 active; in the data active = inhibition above about 16%, passing the limit was not always enough;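 note: cells stimulated with the agonist NPW; 0% = agonist with vehicle and 100% = vehicle without agonist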
Target sequence (P48145 whole entry, looked up): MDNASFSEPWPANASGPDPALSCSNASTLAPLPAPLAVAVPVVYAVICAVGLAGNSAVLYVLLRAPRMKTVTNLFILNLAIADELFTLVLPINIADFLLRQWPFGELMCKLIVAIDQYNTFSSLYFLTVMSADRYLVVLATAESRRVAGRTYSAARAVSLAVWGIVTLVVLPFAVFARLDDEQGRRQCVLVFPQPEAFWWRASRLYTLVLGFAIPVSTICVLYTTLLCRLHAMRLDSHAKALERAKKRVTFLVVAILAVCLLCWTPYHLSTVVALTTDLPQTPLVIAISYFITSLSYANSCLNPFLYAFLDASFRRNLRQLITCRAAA
ANO1 activ: mouse TMEM16A channel activation, primary screen; HEK293 TMEM16A/YFP-H148Q/I152L, iodide quench fluorescence; active compounds read low; B-score at 10 µM; 0.3% of 340,000 active;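 active = fluorescence-ratio B-score plate-corrected deviation score at least 3 library SD below zero, with starting fluorescence score within 5 deviations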;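 note: channel opened by trigger with iodide after compound preincubation; score built on the fluorescence ratio of max minus min over baseline; more negative score means more quench and so TMEM16A activation or potentiation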
CHT inh: inhibitors of human choline transporter CHT | Q9GZV3 | CHT-expressing cells, membrane potential dye, choline response; active compounds read low | B-score at 10 µM | 0.86% of 310,000 active | AID 488975;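 active = B-score over 3 SD under the library average, and starting fluorescence ratio not unusually high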;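 note: choline stimulus applied at its EC90 after an EC20 pre-addition; B-score computed on integrated fluorescence ratio after choline addition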
Kir21 block: inhibitors of mouse Kir2.1 inward-rectifier potassium channel. P35561. HEK293-Kir2.1, FluxOR thallium flux fluorescence; active compounds read low. B-score at 10 µM. 0.85% of 310,000 active;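 active = fluorescence ratio B-score at or below minus 3 SD of library scores, with starting-brightness B-score within 2 SD, cut at about -4.2 in these data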;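 note: channel flux triggered by added potassium and thallium sulfate stimulus; B-score of peak minus minimum fluorescence over baseline after thallium stimulus; more negative B-score means stronger Kir2.1 block with less thallium influx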
CHT allo act: human CHT allosteric activation. Q9GZV3. CHT-expressing cells, membrane potential dye, choline EC20; active compounds read high; LV-AA mutant CHT in HEK293 cells. B-score at 10 µM. 0.49% of 310,000 active. AID 488977;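 active = initial fluorescence not abnormally high and integrated response B-score, plate-corrected, over 3 SD above library mean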
ANO1 block: blocks the mouse calcium-activated chloride channel TMEM16A | normalized B-score (activity score, 25-100; higher = stronger inhibition) at 10 µM | HEK293 TMEM16A/YFP iodide influx fluorescence, ionomycin | Q8BHY3 | 1.2% of 310,000 active;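 active = ratio plate-corrected score three or more library SD toward inhibition, starting fluorescence score within five deviations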;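 note: score derived from kinetic fluorescence span divided by baseline fluorescence per well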
An asterisk follows results filed as active. A selection: hits, their analogues and other compounds. The true share with any hit is near 3.7%.

Results for O=S(=O)(c1ccc(Cl)cc1)N1CCCc2ccccc21 ?
GPR7 antag: -28; ANO1 activ: inactive; CHT inh: inactive; Kir21 block: -4.6*; CHT allo act: inactive; ANO1 block: inactive

How did CNC(=O)c1nnsc1S(=O)(=O)c1ccc(Cl)cc1 do in these assays?
GPR7 antag: 26*; ANO1 activ: inactive; Kir21 block: -8.7*

How did CC1(C)C(Cl)C(=O)C(C(=O)c2ccccc2)C(=O)C1Cl (stereo not drawn) do in these assays?
GPR7 antag: 10; ANO1 activ: inactive; CHT inh: inactive; Kir21 block: -0.05; CHT allo act: inactive; ANO1 block: inactive

Results for CCc1ccc2[nH]c(=O)c(C(c3nnnn3Cc3ccccc3)N3CCOCC3)cc2c1 (stereo not drawn) ?
GPR7 antag: 5; ANO1 activ: inactive; CHT inh: inactive; Kir21 block: 0.75; CHT allo act: inactive; ANO1 block: inactive

Results for Cc1csc2ncnc(N3CCN(S(=O)(=O)c4cccc(C(F)(F)F)c4)CC3)c12 ?
GPR7 antag: -14; ANO1 activ: inactive; CHT inh: inactive; Kir21 block: -1.3; CHT allo act: inactive; ANO1 block: 100*

What do the screens show for `CC(C)(C)Cc1nc2ccccc2n1CCc1ccccc1`?
GPR7 antag: -1; ANO1 activ: inactive; CHT inh: inactive; Kir21 block: -6.1*; CHT allo act: inactive; ANO1 block: inactive

Results for Cc1ccc(-c2nn(-c3ccccc3)cc2CSC(=N)N)cc1 ?
GPR7 antag: 10; ANO1 activ: inactive; CHT inh: inactive; Kir21 block: -5.8*; CHT allo act: inactive; ANO1 block: 25*

What do the screens show for `CN1/C(=C\C(=O)CSc2nnc(NCc3ccccc3)s2)C(C)(C)c2ccccc21`?
GPR7 antag: 2; ANO1 activ: inactive; CHT inh: inactive; Kir21 block: -9.7*; CHT allo act: inactive; ANO1 block: inactive

Results for COC(=O)N/N=C\c1c(C)nn(-c2ccccc2)c1Cl ?
GPR7 antag: -10; ANO1 activ: inactive; CHT inh: inactive; Kir21 block: -1.4; CHT allo act: inactive; ANO1 block: inactive

How did COc1ccc(NC(=O)C2=Cc3cccc(OC)c3OC2)cc1 do in these assays?
GPR7 antag: 20*; ANO1 activ: inactive; CHT inh: inactive; Kir21 block: 1.1; CHT allo act: inactive; ANO1 block: inactive

How did COc1cc([N+](=O)[O-])ccc1-c1ccc(/C=N\n2cnnc2)o1 do in these assays?
GPR7 antag: -25; ANO1 activ: inactive; CHT inh: inactive; Kir21 block: 1.2; CHT allo act: inactive; ANO1 block: inactive

What do the screens show for `O=C(CNC1CCCCCC1)Nc1ccc(N2CCCC2)cc1`?
GPR7 antag: -11; CHT inh: inactive; Kir21 block: -0.31; CHT allo act: inactive; ANO1 block: inactive

What do the screens show for `Cc1c(Cl)c(C(=O)Nc2nc3ccccc3n2CCN2CCCCC2)nn1C`?
GPR7 antag: -13; CHT inh: inactive; Kir21 block: -0.05; CHT allo act: 9.7*; ANO1 block: inactive

How did CSc1ccccc1NC(=O)CN(C)Cc1cccc(Cl)c1 do in these assays?
GPR7 antag: -9; ANO1 activ: -39*; CHT inh: inactive; Kir21 block: -1.6; CHT allo act: inactive; ANO1 block: inactive

What do the screens show for `Cc1cccc(C(=O)OCC(=O)c2csc(N3CCCCC3)n2)c1[N+](=O)[O-]`?
ANO1 activ: inactive

What do the screens show for `CCCCCCCCCCS(=O)(=O)N/N=C/c1ccc([N+](=O)[O-])cc1`?
GPR7 antag: -6; ANO1 activ: inactive; CHT inh: inactive; Kir21 block: -0.1; CHT allo act: inactive; ANO1 block: 100*

How did CSc1ccccc1OCc1cc(C(=O)N[C@H]2CCCCNC2=O)no1 do in these assays?
GPR7 antag: -6; ANO1 activ: inactive; CHT inh: inactive; Kir21 block: 0.5; CHT allo act: inactive; ANO1 block: inactive

How did Cc1[nH]c2ccccc2c1C(=O)/C=C/c1ccccc1 do in these assays?
GPR7 antag: 1; ANO1 activ: inactive; CHT inh: inactive; Kir21 block: -0.68; CHT allo act: inactive; ANO1 block: 100*

What do the screens show for `COc1ccc(NC(=O)c2ccc(NCCN3C(=O)CCC3=O)c([N+](=O)[O-])c2)cc1`?
GPR7 antag: -9; ANO1 activ: inactive; CHT inh: inactive; Kir21 block: 1.1; CHT allo act: inactive; ANO1 block: inactive

What do the screens show for `Cc1c(C(=O)N2CCCCC2)c(S(=O)(=O)NCCc2ccc(Cl)cc2)c(C)n1C`?
GPR7 antag: -8; ANO1 activ: inactive; CHT inh: inactive; Kir21 block: 1.4; CHT allo act: inactive; ANO1 block: inactive

Results for CN1\C(=C/C=C/C=C/C=[N+](C)C)C(C)(C)c2ccccc21 ?
GPR7 antag: 2; ANO1 activ: inactive; Kir21 block: -13*

How did COc1ccc(OCC(=O)NC(=S)Nc2ccc3c4c(cccc24)CC3)cc1 do in these assays?
GPR7 antag: -8; ANO1 activ: inactive; CHT inh: inactive; Kir21 block: 0.04; CHT allo act: inactive; ANO1 block: inactive

What do the screens show for `COc1ccc(C)cc1NC(C)C(=O)NC(=O)NC1CCCCC1` (stereo not drawn)?
ANO1 activ: inactive

Results for COC1=C/C(=C/c2c(N)n3nc(CC(=O)N4CCCC4)sc3nc2=O)C=CC1=O ?
GPR7 antag: -7; ANO1 activ: -5.7*; CHT inh: inactive; Kir21 block: 0.69; CHT allo act: inactive; ANO1 block: inactive

Results for CC(NC(=O)Cn1ncc(Cl)c(Cl)c1=O)C12CC3CC(CC(C3)C1)C2 (stereo not drawn) ?
GPR7 antag: 23*; ANO1 activ: inactive; CHT inh: inactive; Kir21 block: -0.6; CHT allo act: inactive; ANO1 block: 100*

How did Cc1ccccc1C(=O)N1CCN(c2ncccn2)CC1 do in these assays?
GPR7 antag: -21; ANO1 activ: inactive; CHT inh: inactive; Kir21 block: -0.18; CHT allo act: inactive; ANO1 block: inactive

Results for COc1ccc(N(CC(O)Cn2c3ccccc3c3ccccc32)S(=O)(=O)c2ccccc2)cc1 (stereo not drawn) ?
GPR7 antag: 2; ANO1 activ: -4.8*; CHT inh: inactive; Kir21 block: 0.98; CHT allo act: inactive; ANO1 block: inactive

Bioassay records as filed in PubChem.
